The record followed here is the supplement of paper PMC10933113.

± gives the uncertainty stated by the source.

This test has as its system THP-1. Nature of the test: CD86 surface expression induction over DMSO control (% over DMSO); higher = stronger dendritic cell activation. Particulars: exposure time: 24 h. The procedure:
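hCLAT-like CD54 and CD86 surface expression on THP1 cells after 24 h exposure at a single concentration (highest non-cytotoxic concentration, or 100-200 µM if not cytotoxic). Flow cytometry (iQue) was run on 5,000 live cells.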
On to `CC(C(=O)O)c1ccc(/C=C2\CCCCC2=O)cc1` (centres undefined) [Pelubiprofen] (100 µM), for which the “CD86 surface expression induction” value is -4.77 ± 4.1.
With `O=C(NS(=O)(=O)/C=C/c1cccs1)c1ccc(F)cc1Br` (200 µM), the “CD86 surface expression induction” value is -2.46 ± 4.
Consider `Cc1c(C)n(Cc2ccccc2)c2ccc(C(=O)OCCN(C)C)cc12` [Indocate] (200 µM), for which the “CD86 surface expression induction” value was found to be 67.3 ± 61.
Turning to `CCCCNC(=S)NCCCC` [N,N'-Dibutylthiourea] (10 µM), the “CD86 surface expression induction” value was -9.37 ± 9.2.
